PubChem BioAssay (Tox21)
Inconclusive results are not listed. Entries that show only a call come without a potency. Activity calls are given as the source filed them. Unless noted, calls follow the shape of the dose curve; as a rule, active = well fitted curve in the direction sought with a large enough effect in the repeat runs; inconclusive = weak or mixed curves; inactive = no such curve, though single readings can be large; an effect the other way counts as inactive or inconclusive.

Target: Estrogen receptor (Homo sapiens) (UniProt P03372)
Sequence (P03372 whole entry, looked up): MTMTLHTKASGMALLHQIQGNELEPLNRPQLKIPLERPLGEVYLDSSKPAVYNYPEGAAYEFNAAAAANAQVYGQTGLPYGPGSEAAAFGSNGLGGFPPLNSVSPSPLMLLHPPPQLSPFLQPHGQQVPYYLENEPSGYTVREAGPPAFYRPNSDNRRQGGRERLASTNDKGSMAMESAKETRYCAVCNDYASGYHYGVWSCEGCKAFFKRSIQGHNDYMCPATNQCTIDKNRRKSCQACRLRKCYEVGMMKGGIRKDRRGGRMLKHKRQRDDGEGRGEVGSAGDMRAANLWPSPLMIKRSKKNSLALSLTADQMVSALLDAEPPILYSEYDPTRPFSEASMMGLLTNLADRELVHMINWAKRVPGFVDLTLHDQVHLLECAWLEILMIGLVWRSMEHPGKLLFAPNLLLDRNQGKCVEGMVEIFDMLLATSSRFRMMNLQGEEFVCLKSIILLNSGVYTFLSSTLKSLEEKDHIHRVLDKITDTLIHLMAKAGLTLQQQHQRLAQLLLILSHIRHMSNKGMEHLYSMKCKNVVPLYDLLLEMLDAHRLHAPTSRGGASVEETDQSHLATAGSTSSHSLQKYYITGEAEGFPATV
Assay: qHTS assay to identify small molecule antagonists of the estrogen receptor alpha (ER-alpha) signaling pathway using the BG1 cell line in the presence of 0.1 nM 17-beta-estradiol (AID 1259244); also: nearly all actives have a fitted effect of over 50% in size; also: potency is read from the fitted curve at half-maximal effect
Conditions: VM7Luc4E2 (BG1) ERE-luciferase, antagonist mode, 0.1 nM E2, 22 h; series mostly up to 92.4 µM
Summary of the method: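 VM7Luc4E2 cells (endogenous full-length ER-alpha, 4×ERE-luciferase), kept 5 days in phenol red-free, charcoal-stripped FBS medium; 4,000 cells/well. Compounds added with 0.1 nM (final) 17beta-estradiol, 22 hr at 37C; luminescence read with ONE-Glo after 30 min.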

| SMILES | Potency |
| --- | --- |
| CCOC(=O)c1ccc(O)c(O)c1 | inactive |
| CC(C)(C)C(=O)C(=O)O | inactive |
| COC(=O)[C@H]1[C@H]2C[C@@H]3c4[nH]c5cc(OC)ccc5c4CCN3C[C@H]2C[C@@H](OC(=O)/C=C/c2ccc(O)c(OC)c2)[C@@H]1OC | inactive |
| Nc1nnc(-c2ccc([N+](=O)[O-])o2)o1 | 54.5 µM (active) |
| Oc1ccc(Cl)c2cccnc12 | 21.1 µM (active) |
| O=C(OCC(O)CO)c1ccccc1Nc1ccnc2cc(Cl)ccc12 (stereo not drawn) | inactive |
| CC(CN(C)C)C(C)(O)Cc1ccc(Cl)cc1 (stereo not drawn) | inactive |
| CCCCN1CCCC1C(=O)Nc1c(C)cc(C)cc1C (stereo not drawn) | inactive |
| CN1C(=O)N(c2ccccc2Br)Cc2cnc(Nc3ccc4c(c3)OCC(CO)O4)nc21 (stereo not drawn) | 48.6 µM (active) |
| CCOc1ccccc1O[C@H](c1ccccc1)[C@H]1CNCCO1 | inactive |
| CCCCCC#CC(=O)OC | inactive |
| NCCNCCO | inactive |
| CS(=O)(=O)c1ccc(-c2cn3ccccc3n2)cc1 | inactive |

System: not listed separately
Assay: qHTS assay to identify small molecule phospholipidosis (PLD) inducers (AID 1259344; active = well fitted curve in the direction sought with a large enough effect; an effect the other way counts as inactive or inconclusive)
Conditions: HepG2 phospholipidosis, LipidTOX Red imaging, 24 h; series mostly up to 38.3 µM
Summary of the method: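 HepG2 cells on collagen I, attached 4 h at 37 C, were co-treated with compound and LipidTOX Red dye for 24 h at 37 C, then fixed with paraformaldehyde plus Hoechst 33342 and imaged by high-content microscopy for phospholipid accumulation.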

| SMILES | Potency |
| --- | --- |
| Cc1ccc(Cl)c(Nc2ccccc2C(=O)O)c1Cl | inactive |
| Cc1cc(=O)c2c(O)c3c(O)cc(=O)c4c3c3c(cc(O)c1c23)C(C)(C)C=4O | inactive |
| NC1[C@H]2CN(c3nc4c(cc3F)c(=O)c(C(=O)O)cn4-c3ccc(F)cc3F)C[C@@H]12 (stereo partly drawn) | inactive |
| CC1CC(OC(=O)C(O)c2ccccc2)CC(C)(C)N1C (stereo not drawn) | inactive |
| OC(CCN1CCCC1)(c1ccccc1)C1CCCCC1 (stereo not drawn) | inactive |
| CCOC(=O)c1ccc(C#Cc2ccc3c(c2)C(C)(C)CCS3)nc1 | inactive |
| Oc1ccc(Cl)c2cccnc12 | inactive |
| O=C(OCC(O)CO)c1ccccc1Nc1ccnc2cc(Cl)ccc12 (stereo not drawn) | inactive |
| Nc1nc2ccc([N+](=O)[O-])cc2s1 | inactive |
| CO/N=C(/C(=O)N[C@@H]1C(=O)N2C(C(=O)O)=C(COC(N)=O)CS[C@H]12)c1ccco1 | inactive |
| CC(CN(C)C)C(C)(O)Cc1ccc(Cl)cc1 (stereo not drawn) | inactive |
| O=C(O)CCc1nc(-c2ccccc2)c(-c2ccccc2)o1 | inactive |
| CCCCN1CCCC1C(=O)Nc1c(C)cc(C)cc1C (stereo not drawn) | inactive |
| CN1C(=O)c2ccccc2C1=O | inactive |
| CCOc1ccccc1O[C@H](c1ccccc1)[C@H]1CNCCO1 | inactive |
| COC(=O)C1=C(C)NC(C)=C(C(=O)O[C@@H]2CCCN(Cc3ccccc3)C2)[C@@H]1c1cccc([N+](=O)[O-])c1 | inactive |
| COc1cc(N)c(Cl)cc1C(=O)NC1CCN(CCCOc2ccc(F)cc2)CC1OC (stereo not drawn) | inactive |

System: not listed separately
Assay: qHTS assay to identify small molecule HDAC inhibitors (AID 1259364); also: nearly all actives have a fitted effect of over 45% in size; also: potency is read from the fitted curve at half-maximal effect; as to activity change, negative = inhibition: top concentration of the series differs between compounds
Conditions: HCT-116 HDAC-Glo I/II luminescence, 2 h; series mostly up to 92.4 µM
Summary of the method: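 Wild-type HCT-116 cells, plated overnight at 37 C, exposed to compounds 2 hr at 37 C; luminogenic HDAC-Glo substrate then added 30 min at room temperature. Luminescence reports relative endogenous class I/II HDAC activity.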

| SMILES | Potency | activity change, negative = inhibition |
| --- | --- | --- |
| Cc1ccc(Cl)c(Nc2ccccc2C(=O)O)c1Cl | inactive | – |
| Cc1cc(=O)c2c(O)c3c(O)cc(=O)c4c3c3c(cc(O)c1c23)C(C)(C)C=4O | – | 3.66% [at 19 µM] (inactive) |
| NC1[C@H]2CN(c3nc4c(cc3F)c(=O)c(C(=O)O)cn4-c3ccc(F)cc3F)C[C@@H]12 (stereo partly drawn) | inactive | – |
| CCOC(=O)c1ccc(O)c(O)c1 | inactive | – |
| CC1CC(OC(=O)C(O)c2ccccc2)CC(C)(C)N1C (stereo not drawn) | inactive | – |
| CC(C)(C)C(=O)C(=O)O | inactive | – |
| CCC1(CO)COCOC1 | inactive | – |
| O=c1cc(-c2ccccc2)oc2cc(O)cc(O)c12 | 6.86 µM (active) | – |
| CC[C@]1(O)C[C@H]2CN(CCc3c([nH]c4ccccc34)[C@@](C(=O)OC)(c3cc4c(cc3OC)N(C=O)[C@H]3[C@@](O)(C(=O)OC)[C@H](OC(C)=O)[C@]5(CC)C=CCN6CC[C@]43[C@@H]65)C2)C1 | inactive | – |
| OC(CCN1CCCC1)(c1ccccc1)C1CCCCC1 (stereo not drawn) | inactive | – |
| CCOC(=O)c1ccc(C#Cc2ccc3c(c2)C(C)(C)CCS3)nc1 | inactive | – |
| COC(=O)[C@H]1[C@H]2C[C@@H]3c4[nH]c5cc(OC)ccc5c4CCN3C[C@H]2C[C@@H](OC(=O)/C=C/c2ccc(O)c(OC)c2)[C@@H]1OC | inactive | – |
| O=C1c2ccccc2C(=O)C1(O)O | inactive | – |
| Nc1nnc(-c2ccc([N+](=O)[O-])o2)o1 | inactive | – |
| Oc1ccc(Cl)c2cccnc12 | inactive | – |
| CCCCCCCC/C=C\CCCCCCCCO | inactive | – |
| O=C(OCC(O)CO)c1ccccc1Nc1ccnc2cc(Cl)ccc12 (stereo not drawn) | inactive | – |
| Nc1nc2ccc([N+](=O)[O-])cc2s1 | 17.7 µM (active) | – |
| CC(CC1c2ccccc2CCc2ccccc21)CN(C)C (stereo not drawn) | inactive | – |

| SMILES | Potency | activity change, negative = inhibition |
| --- | --- | --- |
| C[C@H]1C[C@H](O)c2ccsc2S1(=O)=O | inactive | – |
| CO/N=C(/C(=O)N[C@@H]1C(=O)N2C(C(=O)O)=C(COC(N)=O)CS[C@H]12)c1ccco1 | inactive | – |
| COc1ccc(OC(=O)N(CC(=O)O)Cc2ccc(OCCc3nc(-c4ccccc4)oc3C)cc2)cc1 | inactive | – |
| CC(CN(C)C)C(C)(O)Cc1ccc(Cl)cc1 (stereo not drawn) | inactive | – |
| O=C(O)CCc1nc(-c2ccccc2)c(-c2ccccc2)o1 | inactive | – |
| CCC(OCCCOC)OC(C)=O (stereo not drawn) | inactive | – |
| CC1=C(Br)C(=O)C(Br)=C/C1=C(/c1ccccc1S(=O)(=O)O)c1cc(Br)c(O)c(Br)c1C | 7.39 µM (active) | – |
| CC1=Nc2ccc3ccccc3c2C1(C)C | inactive | – |
| CCCCN1CCCC1C(=O)Nc1c(C)cc(C)cc1C (stereo not drawn) | inactive | – |
| CN1C(=O)N(c2ccccc2Br)Cc2cnc(Nc3ccc4c(c3)OCC(CO)O4)nc21 (stereo not drawn) | inactive | – |
| CC(C)C(O)(c1ccc(OC(F)(F)F)cc1)c1cncnc1 (stereo not drawn) | inactive | – |
| CC(CCC(=O)O)C(=O)O (stereo not drawn) | inactive | – |
| CN1C(=O)c2ccccc2C1=O | inactive | – |
| CCOc1ccccc1O[C@H](c1ccccc1)[C@H]1CNCCO1 | inactive | – |
| CCCCCC#CC(=O)OC | inactive | – |
| NCCNCCO | inactive | – |
| COC(=O)C1=C(C)NC(C)=C(C(=O)O[C@@H]2CCCN(Cc3ccccc3)C2)[C@@H]1c1cccc([N+](=O)[O-])c1 | inactive | – |
| COc1cc(N)c(Cl)cc1C(=O)NC1CCN(CCCOc2ccc(F)cc2)CC1OC (stereo not drawn) | inactive | – |
| CS(=O)(=O)c1ccc(-c2cn3ccccc3n2)cc1 | 2.11 µM (active) | – |
